Compounds with a hit are over-represented: about 5.7% of the library has one in this group of screens.
Nrf2 inh = inhibitors of Nrf2 signaling; A549 ARE-Fluc reporter, luciferase luminescence, 18-24 h; Potency, µM (titrated, usually from 46 µM), inactives show at the top dose activity change, negative = inhibition, actives largely listed as inhibitors; hit rate 2.1% among 360,000; also: potency is read from the fitted curve at half-maximal effect; nearly all actives have a fitted effect of over 60% in size
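A549 ARE_Fluc cells (5000/well, 5% FBS OPTI-MEM) pre-incubated 2 h, then treated with compounds 18-24 h at 37C/5% CO2 in concentration-response. CellTiter-Fluor viability read first; BugLite luciferase luminescence after 15 min at room temperature gives Nrf2 activity.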
KB-3-1 tox = kills parental KB-3-1 adenocarcinoma cells; AID 1347075; hit rate 1.4% among 400,000; KB-3-1 viability, CellTiter-Glo ATP luminescence, 72 h; Potency, µM (doses to about 46.1 µM), actives largely listed as cytotoxic; also: potency is read from the fitted curve at half-maximal effect; nearly all actives have a fitted effect of over 60% in size
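Cells are dispensed, compounds pinned in, plates held at 37 °C for 72 h, then CellTiter-Glo is added and luminescence read after 10 minutes. Cell line: parental KB-3-1 in phenol-red-free DMEM, 10% FBS.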
Giardia kill = Giardia lamblia killing; activity change, % at 7.66 µM, hits read low; Giardia lamblia trophozoite viability; hit rate 0.15% among 340,000; AID 540267; in the data active = activity change below about -80%; inconclusive = between about -30% and that limit;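 also: parasites exposed to compound for two days anaerobically before the ATP read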
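Giardia trophozoites, 100 cells per well, were exposed to compounds for 48 hrs at 37 deg C under anaerobic conditions; viability was then read as ATP content by bioluminescence after 15-30 min at room temperature.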
PI4K2A block = blocks human PI4K2A kinase activity; purified PI4K2A, ADP-Glo luminescence, 1 h; stronger effect = lower value; activity change, negative = inhibition, % at 76.9 µM; hit rate 0.13% among 420,000; AID 1346378; in the data active = activity change below about -50%; inconclusive = mostly about -30% to -49%;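 also: -100% = wells without enzyme as full effect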
Target sequence (Q9BTU6 whole entry, looked up): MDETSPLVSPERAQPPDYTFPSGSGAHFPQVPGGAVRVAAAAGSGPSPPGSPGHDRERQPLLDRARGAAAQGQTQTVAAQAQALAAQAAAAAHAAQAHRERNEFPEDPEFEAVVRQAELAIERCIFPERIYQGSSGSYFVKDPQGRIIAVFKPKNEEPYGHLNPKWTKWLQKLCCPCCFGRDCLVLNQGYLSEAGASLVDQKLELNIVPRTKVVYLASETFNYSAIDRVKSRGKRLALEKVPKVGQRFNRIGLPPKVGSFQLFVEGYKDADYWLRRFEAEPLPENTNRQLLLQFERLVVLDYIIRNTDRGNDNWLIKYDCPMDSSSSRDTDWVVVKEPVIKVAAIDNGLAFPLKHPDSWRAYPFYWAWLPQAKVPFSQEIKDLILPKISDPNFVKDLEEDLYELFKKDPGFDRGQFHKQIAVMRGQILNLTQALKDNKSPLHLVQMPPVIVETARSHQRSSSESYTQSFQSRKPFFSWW
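PI4K2A activity was measured by ADP-Glo luminescence: enzyme (4 ug/mL stock) and phosphatidylinositol (1.2 mM stock) in Tris pH 7.5/MgCl2/EGTA/Triton X-100 buffer were reacted with ATP (300 microM stock) for one hour at ambient temperature.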
KB-V1 cytotox = kills drug-selected multidrug resistant KB-V1 cells | hit rate 3.4% among 400,000 | AID 1347076 | KB-V1 MDR cells viability, CellTiter-Glo, 72 h | Potency, µM (highest dose often 46.1 µM), usual class: cytotoxic; also: potency is read from the fitted curve at half-maximal effect; nearly all actives have a fitted effect of over 60% in size
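Drug-selected KB-V1 cells, grown in DMEM lacking phenol red with 10% FBS, receive compound titrations; after three days at 37 degrees C, surviving cell ATP is quantified by CellTiter-Glo luminescence and responses normalized and curve-fitted.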
A549 tox = kills or reduces viability of A549 cells in Nrf2 counter-screen; A549 ARE-Fluc cells, CellTiter-Fluor viability, 18-24 h; Potency, µM (titrated, usually from 46 µM), for the others: at the top dose activity change, negative = cytotoxicity, hits mostly inhibitors; hit rate 0.16% among 390,000; also: potency is read from the fitted curve at half-maximal effect
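A549 ARE_Fluc cells in 5% FBS OPTI-MEM were exposed to compounds in concentration-response for 18-24 h at 37 deg C. Viability was read by CellTiter-Fluor fluorescence (Ex 405/Em 525) after 30 min, before the luciferase read.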
Numbers without * were called inactive; i = inactive; ? = inconclusive; . = not tested or not shown; ! = not confirmed by another sample; [ ] = another dose, or the depositor's remark. Unless noted, calls follow the shape of the dose curve; as a rule, active = well fitted curve in the direction sought with a large enough effect; inconclusive = small, poorly fitted or top-dose-only effect, or another doubt; inactive = no such curve, though single readings can be large; an effect the other way counts as inactive or inconclusive. Unless noted, % is scaled to controls: 0 for no effect and ±100 for the full control effect.

SMILES | Nrf2 inh | KB-3-1 tox | Giardia kill | PI4K2A block | KB-V1 cytotox | A549 tox
COc1cccc(/C=N/Nc2nc(Nc3ccccc3)nc(-n3nc(C)cc3C)n2)c1O | ? | 5.2µM* | 18 | 2 | ? | ?
Cc1onc(-c2c(F)cccc2Cl)c1C(=O)Nc1nccs1 | -13% | i | 23 | -27 | i | 1%
CC(=O)Nc1cccc(OC2=NS(=O)(=O)c3ccccc32)c1 | ? | i | . | . | i | 13%
CCOC(=O)c1c(-c2ccccc2)nnn1-c1nc(OCC)nc(N2CCCCC2)n1 | ? | ? | 5 | 10 | 21µM* | -22%
O=C(Nc1ccc(F)cc1)OCc1cn(Cc2ccccc2)nn1 | . | . | . | -3 | . | .
Cc1ccnc(NC(=O)c2cccc(S(=O)(=O)N3CCN(c4ccccc4)CC3)c2)c1 | ? | i | ? | -4 | i | -1%
COc1cc(CNc2ncnc3c2ncn3[C@H]2CN(Cc3cccc4ccccc34)C[C@@H](CO)O2)cc(OC)c1OC | . | ? | . | -2 | 21µM* | .
COc1cc(/C=N\NC(=O)c2ccccc2F)ccc1Oc1ccc([N+](=O)[O-])cn1 | -26% | ? | -14 | -2 | 7.3µM* | -16%
O=C(CSc1nnc(-c2ccc(Cl)cc2)n1-c1ccccc1)Nc1ccc2c(c1)OCCO2 | . | . | . | 0 | . | .
O=C(/C=C/c1ccccc1)N1CCN(c2cccc(Cl)n2)CC1 | ? | i | 16 | -3 | 18µM* | -13%
CSc1ccccc1NC(=O)c1ccccc1N(Cc1ccccc1)S(C)(=O)=O | . | i | 1 | 1 | 9.2µM* | -4%
CCCC(=O)N/C(N)=N/c1nc(C)c2cc(C)ccc2n1 | ? | 18µM* | 7 | -5 | i | -20%
FC(F)Sc1ccc(N=C2NN=C(c3ccc4c(c3)OCCO4)CS2)cc1 | 16µM* | ? | 9 | -15 | ? | 16µM*
COc1ccc(-c2csc(NC(=O)c3ccccc3S(C)(=O)=O)n2)cc1 | 16µM* | i | -24 | 2 | ? | -11%
CN1CCN(NC(=O)Nc2cccc(Cl)c2Cl)CC1 | 7% | i | 27 | 1 | i | 2%
CCOC(=O)C1CCN(C(=O)c2c(C)oc3c2C(=O)c2ccccc2C3=O)CC1 | ? | ? | ? | -1 | 18µM* | ?
CC1(C)CC(N2CCN(Cc3ccccc3)CC2)=CC(=[N+]2CCCCC2)C1 | 18µM* | 1.5µM* | 4 | -2 | i | -19%
Cc1ccccc1N1CCN(S(=O)(=O)c2ccc3c(c2)n(C)c(=O)c(=O)n3C)CC1 | . | . | . | -6 | . | .
CC(C)CC(C(=O)OCC(=O)N1CCN(c2ccccc2)CC1)N1C(=O)c2ccccc2C1=O (stereo not given) | -6% | i | 4 | 1 | 16µM* | 0%
COc1ccc(-c2cc(C(=O)Nc3nc4c(C)cccc4s3)c3ccccc3n2)cc1OC | -20% | i | -12 | 6 | i | -4%[1.84 µM]
Cc1cc(C(=O)COC(=O)Cc2n[nH]c(=O)c3ccccc23)c(C)n1-c1cccc(C(F)(F)F)c1 | -24% | ? | -7 | -3 | 21µM* | -5%
Nc1c(C(=O)NCc2ccc3c(c2)OCO3)c2nc3ccccc3nc2n1CCCN1CCOCC1 | -28% | i | -7 | ? | i | -7%
O=C(c1cccc(C(F)(F)F)c1)N1CCC(O)(CS(=O)(=O)Cc2ccccc2)CC1 | 6% | i | 1 | 8 | i | -7%
CCn1c(SCC(=O)N(C(C)C)C(C)C)nnc1-c1cc2ccccc2cc1O | 12% | ? | 16 | 2 | 3.7µM* | -4%
O=C(COc1cc2oc(=O)c3c(c2cc1Cl)CCC3)Nc1ccccn1 | -2% | i | -17 | -2 | i | -6%
SMILES | Nrf2 inh | KB-3-1 tox | Giardia kill | PI4K2A block | KB-V1 cytotox | A549 tox
O=[N+]([O-])c1cccc(-c2csc(N/N=C/c3cccc(O)c3)n2)c1 | 18µM* | ? | -8 | -1 | ? | ?
CCCCN(CCCC)S(=O)(=O)c1ccc(NS(=O)(=O)c2ccc(NC(C)=O)cc2)cc1 | 16µM* | i | -2 | 2 | i | -10%[1.84 µM]
COc1ccc(NS(=O)(=O)c2ccc(NC(=O)c3ccc(Br)cc3)cc2)nn1 | 21µM* | i | 2 | 5 | i | -4%
CC(C)CN(C(=O)COC(=O)c1ccc([N+](=O)[O-])s1)c1c(N)n(Cc2ccccc2)c(=O)[nH]c1=O | -1% | 21µM* | -7 | 0 | i | -1%
O=C(NCc1cccs1)c1ccc(CSc2nc3cccnc3n2Cc2ccc(F)cc2)cc1 | 18µM* | ? | . | 1 | i | -19%
CCO[C@@H]1OC(C(=O)N2CCN(Cc3ccc4c(c3)OCO4)CC2)=C[C@H](c2ccc(Br)cc2)[C@H]1CCCO | -20% | i | 1 | 4 | i | 2%
CCOC(=O)C1=C(CN2CCCCC2)NC(=O)NC1c1cc(C)ccc1C (stereo not given) | -4% | i | 6 | -2 | 10µM*! | -4%
Cc1ccc(-c2nn(CC(=O)Nc3cccc(C(F)(F)F)c3)c(=O)c3ccccc23)cc1 | ? | i | . | 1 | i | -1%
Cc1ccc(-c2csc(=S)n2CC(=O)OCC(=O)NCc2ccco2)cc1 | 18µM* | i | -6 | -4 | ? | -19%
COc1ccc(-n2c(COc3ccc(C)cc3)nnc2SCC(=O)c2ccc(-c3ccccc3)cc2)cc1 | . | . | . | 0 | . | .
Cc1ccc(Cn2c(SCC(=O)NCc3ccco3)nc3ccsc3c2=O)cc1 | . | i | -12 | 3 | i | 3%
CC(NC(=O)CN1C(=O)NC(Cc2ccccc2)(Cc2ccccc2)C1=O)C12CC3CC(CC(C3)C1)C2 (stereo not given) | 26µM* | ? | -23 | 12 | ? | ?
COc1ccccc1NC(=O)C(=O)N/N=C/c1ccc([N+](=O)[O-])s1 | -15% | i | -90* | -1 | ? | -1%
COc1ccccc1C1NC(c2ccc3c(c2)OCO3)=CC(c2cc(Br)ccc2O)N1 (stereo not given) | ? | i | 6 | . | i | 0%
COc1ccccc1NC(=S)N(Cc1ccco1)Cc1cc2cc(C)ccc2[nH]c1=O | 9% | 1.8µM* | 0 | -9 | ? | 0%
COc1ccc(Cl)cc1NS(=O)(=O)c1cccc(C(=O)NCCCN2CCOCC2)c1 | . | i | . | 0 | i | .
Cc1ccc(C)c(N2CCN(CCCNC(=O)c3cnn(-c4ccccc4)c3C3CCN(C(=O)OC(C)(C)C)CC3)CC2)c1 | 18µM* | ? | . | -5 | ? | ?
CS(=O)(=O)c1ccc(Cl)c(NC(=O)COC(=O)c2ccc(F)cc2Cl)c1 | 12µM* | i | 2 | 5 | i | 13%

Screening data deposited in PubChem by National Center for Advancing Translational Sciences (NCATS).
